Laboratory results as given in PubChem BioAssay (Tox21).
Inconclusive results are not listed. Calls of active or inactive are those of the source. Unless noted, the call rests on the fitted dose curve; in most records, active means well fitted curve in the direction sought with a large enough effect in the repeat runs; inconclusive means weak or mixed curves; inactive means no such curve, though single readings can be large; an effect the other way counts as inactive or inconclusive.

Experiments:
[1] = qHTS assay to identify small molecule agonists of the NFkB signaling pathway (AID 1159509; active means well fitted curve in the direction sought with a large enough effect in the signal ratio in the repeat runs, not every such curve was filed as active; the % refers to the signal ratio)
Summary of the method: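 Agonist activity was read as beta-lactamase-driven FRET change (460 and 530 nm emission, 405 nm excitation) following 1.5 hr substrate loading at room temperature. Beforehand, ME-180 NFkB-bla reporter cells were treated with compounds for 5 hr at 37 C.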

[2] = qHTS assay to identify small molecule agonists of the NFkB signaling pathway - cell viability counter screen (AID 1159515; calls by dose curve; further: nearly all actives have a fitted effect of over 55% in size)
Summary of the method: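 Cells are seeded (2,000 NFkB-bla ME-180 per well), rested overnight, and dosed with DMSO-dissolved compounds for 5 hr at 37 C. Viability is then read by CellTiter-Glo luminescence after 30 min at room temperature.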

[3] = qHTS assay to identify small molecule agonists of the endoplasmic reticulum stress response signaling pathway - cell viability counter screen (AID 1159517; calls by dose curve;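 further: HeLa cells carrying an ER stress response element beta-lactamase reporter; nearly all actives have a fitted effect of over 50% in size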)
Summary of the method: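 In parallel with the ESRE reporter read, cytotoxicity was scored by CellTiter-Glo luminescence (30 min, room temperature) on HeLa ESRE-bla cells dosed for 5 hr.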

[4] = target: Nuclear receptor ROR-gamma (Homo sapiens) (UniProt P51449); experiment: qHTS assay to identify small molecule antagonists of the retinoid-related orphan receptor gamma (ROR-gamma) signaling pathway (AID 1159521; further: nearly all actives have a fitted effect of over 50% in size; further: potency means the concentration at half of the fitted maximal effect)
Summary of the method: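 Luminescence readout (ONE-Glo, 30 min RT) after 16 h doxycycline induction; loss of signal scored as antagonism. CHO cells with TET-inducible RORγ and RORE-LUC reporter; compounds added 2 h before 1 uM final doxycycline.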

[5] = qHTS assay to identify small molecule agonists of the AP-1 signaling pathway - cell viability counter screen (AID 1159525; calls by dose curve; further: nearly all actives have a fitted effect of over 55% in size)
Summary of the method: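 Same-well cytotoxicity counter screen of the Tox21 10K library in ME-180 cells. The readout is ATP-dependent luminescence after 5 h compound treatment. Data are normalised to DMSO and tetra n-octyl ammonium bromide controls.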

[6] = qHTS assay to identify small molecule antagonists of the retinoid acid receptor (RAR) signaling pathway - cell viability counter screen (AID 1159551); further: nearly all actives have a fitted effect of over 35% in size
Summary of the method: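 Cells (C3RL4) are plated, incubated overnight, dosed with compound in DMSO, then given retinol at 1 uM final. After 6 h at 37 C, CellTiter-Glo is added and luminescence read following 30 min at room temperature.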

[7] = qHTS assay to identify small molecule antagonists of the vitamin D receptor (VDR) signaling pathway - cell viability counter screen (AID 743225); further: nearly all actives have a fitted effect of over 50% in size; further: potency means the concentration at half of the fitted maximal effect
Summary of the method: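 Viability counter screen run in the same wells as the beta-lactamase reporter assay: HEK 293T VDR-UAS-bla cells, 16 h compound exposure at 37C with 3 nM (final) 1-alpha,25-dihydroxyvitamin D3. CellTiter-Glo luminescence, 30 min, room temperature.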

[8] = qHTS assay to identify small molecule antagonists of the retinoid-related orphan receptor gamma (ROR-gamma) signaling pathway - cell viability counter screen (AID 1159520); further: nearly all actives have a fitted effect of over 50% in size; further: potency means the concentration at half of the fitted maximal effect
Summary of the method: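 Tet-on ROR gamma CHO cells were given compounds for 2 hr, then doxycycline hyclate at 1 uM final, and incubated 16 hr at 37 C. Viability was measured as ATP content by CellTiter-Glo luminescence.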

[9] = qHTS assay to identify small molecule antagonists of the retinoic acid receptor (RAR) signaling pathway (AID 1159552; further: nearly all actives have a fitted effect of over 50% in size)
Summary of the method: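 Luminescence from a RARE luciferase reporter in C3RL4 cells served as read-out. Cells received compounds together with 1 uM final retinol and incubated 6 hr at 37 C before detection reagent was added for 30 min at room temperature.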

[10] = qHTS assay to identify small molecule agonists of the vitamin D receptor (VDR) signaling pathway - cell viability counter screen (AID 743224); further: nearly all actives have a fitted effect of over 50% in size; further: potency means the concentration at half of the fitted maximal effect
Summary of the method: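 Cells: VDR-bla, 2,000/well, settled 4 h. Treatment: compounds in DMSO, 16 h, 37C/5% CO2. Readout: CellTiter-Glo luminescence after 30 min RT.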

[11] = qHTS assay to identify small molecule agonists of the AP-1 signaling pathway (AID 1159526; calls by dose curve)
[12] = target: Retinoic acid receptor RXR-alpha (Homo sapiens) (UniProt P19793); experiment: qHTS assay to identify small molecule agonists of the RXR signaling pathway (AID 1159527; calls by dose curve; further: nearly all actives have a fitted effect of over 35% in size; further: potency means the concentration at half of the fitted maximal effect)
Retinoic acid receptor RXR-alpha (Homo sapiens), sequence (P19793 whole entry, looked up): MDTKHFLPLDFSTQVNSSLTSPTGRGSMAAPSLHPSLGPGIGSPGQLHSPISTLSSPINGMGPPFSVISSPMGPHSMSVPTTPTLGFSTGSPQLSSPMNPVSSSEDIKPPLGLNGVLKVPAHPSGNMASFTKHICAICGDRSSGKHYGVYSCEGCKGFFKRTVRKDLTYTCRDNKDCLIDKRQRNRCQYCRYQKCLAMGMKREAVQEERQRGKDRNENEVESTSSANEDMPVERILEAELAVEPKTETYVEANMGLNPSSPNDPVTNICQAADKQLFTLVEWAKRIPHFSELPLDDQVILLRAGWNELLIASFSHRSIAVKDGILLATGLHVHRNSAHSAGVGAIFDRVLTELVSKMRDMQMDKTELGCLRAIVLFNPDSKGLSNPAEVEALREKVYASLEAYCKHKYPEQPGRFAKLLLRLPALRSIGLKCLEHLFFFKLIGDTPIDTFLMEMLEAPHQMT
Summary of the method: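 Agonist mode; 9-cis retinoic acid positive control. HEK 293T UAS-bla reporter cells, 2% charcoal-stripped FBS, 16 hr compound exposure at 37 C/5% CO2. LiveBLAzer B/G FRET substrate 2 hr RT; ex 405, em 460/530 nm.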

[13] = qHTS assay to identify small molecule agonists of the RXR signaling pathway - cell viability counter screen (AID 1159529); further: nearly all actives have a fitted effect of over 50% in size; further: potency means the concentration at half of the fitted maximal effect
Summary of the method: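 Luminescence from CellTiter-Glo (30 min, RT) measured viability in the same wells as the beta-lactamase reporter readout. Cells: GeneBLAzer RXR-alpha HEK 293T, 2% charcoal-stripped FBS. Compound exposure 16 hr, 37 C.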

[14] = qHTS assay to identify small molecule agonists of the retinoic acid receptor (RAR) signaling pathway (AID 1159553); settings: C3RL4 RARE luciferase reporter, agonist, 6 h; activation: at 73.3 µM (top of the series); further: potency means the concentration at half of the fitted maximal effect
Summary of the method: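 Seed C3RL4 reporter cells at 1,000 per well and incubate overnight at 37 C. Add compounds in DMSO, incubate 6 hr. Add luciferase reagent, wait 30 min at room temperature, read luminescence.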

[15] = qHTS assay to identify small molecule antagonists of the estrogen related receptor (ERR) signaling pathway - cell viability counter screen (AID 1224818)
Summary of the method: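 ERR cells, 2,000/well; 6 h settle at 37 C/5% CO2; compound pin transfer (DMSO); 17.5 h at 37 C; CellTiter-Fluor, 30 min, fluorescence read.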

[16] = qHTS assay to identify small molecule antagonists of the estrogen related receptor (ERR) signaling pathway (AID 1224819; further: nearly all actives have a fitted effect of over 50% in size)
Summary of the method: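 qHTS in ERR cells, 2,000/well, 1536 format. Cpd (DMSO) added after 6 h settle, 18 h 37 C. One-Glo luminescence, 30 min RT.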

[17] = qHTS assay to identify small molecule agonists of the estrogen related receptor (ERR) signaling pathway (AID 1224820)
Summary of the method: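 After 6 h plating (2,000 cells/well) and 18 h compound treatment at 37 C, ERR cells were lysed with One-Glo and luminescence read after 30 min at room temperature.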

[18] = system: estrogen-related receptor alpha (ERRalpha) with PGC-1alpha coactivator, human; experiment: qHTS assay to identify small molecule antagonists of the estrogen related receptor signaling pathway with the pleiotropic PPARgamma coactivator (PGC) (AID 1224821; calls by dose curve)
Summary of the method: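 Luminescence from One-Glo luciferase reagent (30 min, room temperature) measured after 18 h compound treatment at 37 °C. Cells carry the PGC/ERR reporter and were seeded 6 h prior to dosing.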

[19] = qHTS assay to identify small molecule antagonists of the estrogen related receptor signaling pathway with the pleiotropic PPARgamma coactivator (PGC) cell viability counter screen (AID 1224822;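 further: viability read after 17.5 h compound exposure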)
Summary of the method: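 Multiplexed viability counter screen run in PGC/ERR cells treated with compounds for 17.5 h at 37 C; live-cell protease signal measured by CellTiter-Fluor fluorescence.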

[20] = qHTS assay to identify small molecule agonists of the endoplasmic reticulum stress response signaling pathway (AID 1159516; active means well fitted activation curve with a large enough effect in the signal ratio in the repeat runs, not every such curve was filed as active; the % refers to the signal ratio)
Summary of the method: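 Cells are seeded at 1,500 per well and incubated overnight. Compounds in DMSO are added for 5 hr at 37 C, then beta-lactamase FRET substrate for 2 hr at room temperature, and fluorescence at 460 and 530 nm is measured.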

Measured: Potency

C/C=C\C/C=C/CCCCCCCCOC(C)=O
inactive: [1] | [2] | [3] | [4] | [5] | [6]

C[C@@]12CCC[C@H]1[C@@H]1CC[C@H]3C[C@@H](O)CC[C@]3(C)[C@H]1CC2
inactive: [7] | [1] | [2] | [3] | [8] | [5] | [6] | [9]
active: [4] 13.3 µM

CC(CN(C)C)C(C)(O)Cc1ccc(Cl)cc1 (stereo not drawn)
inactive: [10] | [7] | [1] | [2] | [8] | [5] | [11] | [12] | [13] | [6] | [9]

C=C(C)C(=O)OCCOCCOC(=O)C(=C)C
inactive: [10] | [7] | [1] | [2] | [3] | [8] | [5] | [11] | [13] | [6]

CCCCCC[C@@H](O)C/C=C\CCCCCCCC(=O)O
inactive: [10] | [1] | [2] | [8] | [5] | [6]
active: [12] 49 µM | [13] 38.9 µM

CN1C(=O)c2ccccc2C1=O
not listed: [3] | [5] | [7] | [10] | [12] | [20]
inactive: all other assays above

Cc1ccc(CO)cc1
inactive: [10] | [7] | [1] | [2] | [8] | [4] | [5] | [11] | [13] | [6] | [9]

CC1=Nc2ccc3ccccc3c2C1(C)C
inactive: [10] | [7] | [1] | [2] | [8] | [13] | [6] | [9]

O=[N+]([O-])c1ccc(Nc2ccc(Nc3ccccc3)c(S(=O)(=O)O)c2)c([N+](=O)[O-])c1
inactive: [10] | [7] | [1] | [2] | [8] | [4] | [12] | [13] | [6]

NNC(=O)CP(=O)(c1ccccc1)c1ccccc1
not listed: [4] | [14] | [15] | [16] | [17] | [18] | [19] | [20]
inactive: all other assays above

COc1cc(Nc2c(C#N)cnc3cc(OCCCN4CCN(C)CC4)c(OC)cc23)c(Cl)cc1Cl
inactive: [1] | [2] | [3] | [4] | [5] | [6]
active: [7] 19 µM | [13] 8.49 µM

Cc1c(C)c2c(c(C)c1OC(=O)CCC(=O)OCCO)CC[C@@](C)(CCC[C@H](C)CCC[C@H](C)CCCC(C)C)O2
inactive: [1] | [2] | [8] | [5] | [13]
active: [10] 26.6 µM | [7] 26.8 µM

CCOC(=O)c1ccccc1C(=C1C=C(Br)C(=O)C(Br)=C1)c1cc(Br)c(O)c(Br)c1
inactive: [10] | [7] | [1] | [2] | [5] | [13] | [6] | [9] | [14]
active: [8] 51.3 µM

CC(CO)CO
not listed: [3] | [15] | [16] | [17] | [18] | [19] | [20]
inactive: all other assays above

CN1C(C(=O)Nc2ccccn2)=C(O)c2sccc2S1(=O)=O
inactive: [1] | [2] | [3] | [8] | [4] | [5] | [12] | [13] | [6] | [9]
active: [14] 29.8 µM

CC(C)C=O
not listed: [3] | [12] | [15] | [16] | [17] | [18] | [19] | [20]
inactive: all other assays above

CCCCN(CCCC)C(C(N)=O)c1ccc(OC)cc1 (stereo not drawn)
inactive: [10] | [7] | [1] | [2] | [3] | [8] | [5] | [11] | [12] | [13] | [6]

C=C1CCC2CC1C2(C)C (stereo not drawn)
not listed: [2] | [5] | [15] | [16] | [17] | [18] | [19]
inactive: all other assays above

CCC(OCCCOC)OC(C)=O (stereo not drawn)
not listed: [2] | [15] | [16] | [17] | [18] | [19]
inactive: all other assays above

c1ccc2sc(SN(C3CCCCC3)C3CCCCC3)nc2c1
inactive: [10] | [7] | [1] | [20] | [3] | [8] | [4] | [5] | [11] | [13] | [6]

O=c1c(O)c(-c2ccc(O)cc2)oc2cc(O)cc(O)c12
active: [14] 18.4 µM
not listed: [2] | [6] | [15] | [16] | [17] | [18] | [19]
inactive: all other assays above

Cc1ccccc1N=C(N)Nc1ccccc1C
not listed: [2] | [5] | [7] | [15] | [16] | [17] | [18] | [19]
inactive: all other assays above
